According to ChEMBL document CHEMBL1961873, “Compounds: GSK PKIS; Assays: Nanosyn kinase panel” (2012):

Assays:
[1] = molecular target: Protein kinase C gamma type (Homo sapiens) (UniProt P05129); conditions: at 1 µM;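 also: each value is an averaged percent inhibition of the enzyme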
[2] = molecular target: T1, Protein kinase C iota type (Homo sapiens) (UniProt P41743); conditions: at 0.1 µM
T1 sequence (whole entry): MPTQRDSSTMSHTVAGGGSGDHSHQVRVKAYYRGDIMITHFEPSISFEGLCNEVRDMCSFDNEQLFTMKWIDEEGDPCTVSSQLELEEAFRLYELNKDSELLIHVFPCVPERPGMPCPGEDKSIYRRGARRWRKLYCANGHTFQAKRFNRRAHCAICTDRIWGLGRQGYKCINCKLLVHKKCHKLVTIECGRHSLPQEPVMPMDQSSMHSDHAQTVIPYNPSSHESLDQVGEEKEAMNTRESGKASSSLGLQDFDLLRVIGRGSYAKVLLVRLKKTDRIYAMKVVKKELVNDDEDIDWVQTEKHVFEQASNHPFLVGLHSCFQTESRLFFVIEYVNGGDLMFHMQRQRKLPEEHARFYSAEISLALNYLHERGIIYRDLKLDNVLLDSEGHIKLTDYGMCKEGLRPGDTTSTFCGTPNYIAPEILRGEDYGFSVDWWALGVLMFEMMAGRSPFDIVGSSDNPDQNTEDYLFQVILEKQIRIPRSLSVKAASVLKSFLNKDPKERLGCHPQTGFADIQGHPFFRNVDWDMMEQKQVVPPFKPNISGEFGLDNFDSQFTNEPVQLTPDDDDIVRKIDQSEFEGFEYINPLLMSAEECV

[3] = molecular target: T1, Protein kinase C iota type (Homo sapiens); conditions: at 1 µM
[4] = molecular target: Protein kinase C theta type (Homo sapiens) (UniProt Q04759); conditions: at 0.1 µM
Chain of Protein kinase C theta type (Homo sapiens) (Q04759 whole entry, looked up): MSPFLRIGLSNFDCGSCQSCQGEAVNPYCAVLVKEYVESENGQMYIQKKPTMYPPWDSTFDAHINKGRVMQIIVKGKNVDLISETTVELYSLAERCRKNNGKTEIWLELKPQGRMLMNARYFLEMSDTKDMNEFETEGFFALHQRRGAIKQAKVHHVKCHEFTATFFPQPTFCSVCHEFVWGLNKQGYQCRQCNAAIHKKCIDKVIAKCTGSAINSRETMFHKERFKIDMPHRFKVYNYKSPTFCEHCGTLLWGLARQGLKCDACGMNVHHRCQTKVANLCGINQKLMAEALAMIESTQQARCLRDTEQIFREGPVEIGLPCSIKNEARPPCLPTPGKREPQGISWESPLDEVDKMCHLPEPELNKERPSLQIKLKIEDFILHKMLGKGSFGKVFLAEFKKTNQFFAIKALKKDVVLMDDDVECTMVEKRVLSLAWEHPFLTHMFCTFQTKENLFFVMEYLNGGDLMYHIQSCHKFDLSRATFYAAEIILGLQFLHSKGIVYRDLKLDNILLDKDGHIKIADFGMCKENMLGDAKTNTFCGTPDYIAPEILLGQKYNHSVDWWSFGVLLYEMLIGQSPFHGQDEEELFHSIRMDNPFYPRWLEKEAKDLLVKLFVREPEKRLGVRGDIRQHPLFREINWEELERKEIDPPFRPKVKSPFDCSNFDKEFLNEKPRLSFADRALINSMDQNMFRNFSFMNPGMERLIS

[5] = molecular target: Protein kinase C theta type (Homo sapiens) (UniProt Q04759); conditions: at 1 µM
[6] = molecular target: Protein kinase C beta type (Homo sapiens) (UniProt P05771); conditions: at 0.1 µM
Chain of Protein kinase C beta type (Homo sapiens) (P05771 2-671 limits assumed): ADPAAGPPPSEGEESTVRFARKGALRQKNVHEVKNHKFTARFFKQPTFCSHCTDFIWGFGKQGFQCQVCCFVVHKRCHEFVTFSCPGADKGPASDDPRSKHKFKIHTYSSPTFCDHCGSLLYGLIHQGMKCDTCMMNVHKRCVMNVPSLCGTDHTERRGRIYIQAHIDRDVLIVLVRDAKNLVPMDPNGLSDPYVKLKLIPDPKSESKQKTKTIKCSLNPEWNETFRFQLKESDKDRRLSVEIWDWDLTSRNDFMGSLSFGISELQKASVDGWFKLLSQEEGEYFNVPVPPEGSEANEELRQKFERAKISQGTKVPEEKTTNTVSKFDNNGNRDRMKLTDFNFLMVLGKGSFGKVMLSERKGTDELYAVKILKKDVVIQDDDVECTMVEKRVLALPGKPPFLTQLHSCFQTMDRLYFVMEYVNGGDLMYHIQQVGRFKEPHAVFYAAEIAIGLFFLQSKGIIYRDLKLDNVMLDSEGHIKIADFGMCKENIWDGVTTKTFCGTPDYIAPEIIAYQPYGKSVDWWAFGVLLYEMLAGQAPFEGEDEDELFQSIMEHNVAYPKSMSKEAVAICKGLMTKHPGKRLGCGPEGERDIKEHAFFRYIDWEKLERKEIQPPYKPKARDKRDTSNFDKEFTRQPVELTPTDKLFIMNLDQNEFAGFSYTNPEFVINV

[7] = molecular target: Protein kinase C beta type (Homo sapiens) (UniProt P05771); conditions: at 1 µM
[8] = molecular target: T2, Serine/threonine-protein kinase D1 (Homo sapiens) (UniProt Q15139); conditions: at 0.1 µM
T2 sequence (whole entry): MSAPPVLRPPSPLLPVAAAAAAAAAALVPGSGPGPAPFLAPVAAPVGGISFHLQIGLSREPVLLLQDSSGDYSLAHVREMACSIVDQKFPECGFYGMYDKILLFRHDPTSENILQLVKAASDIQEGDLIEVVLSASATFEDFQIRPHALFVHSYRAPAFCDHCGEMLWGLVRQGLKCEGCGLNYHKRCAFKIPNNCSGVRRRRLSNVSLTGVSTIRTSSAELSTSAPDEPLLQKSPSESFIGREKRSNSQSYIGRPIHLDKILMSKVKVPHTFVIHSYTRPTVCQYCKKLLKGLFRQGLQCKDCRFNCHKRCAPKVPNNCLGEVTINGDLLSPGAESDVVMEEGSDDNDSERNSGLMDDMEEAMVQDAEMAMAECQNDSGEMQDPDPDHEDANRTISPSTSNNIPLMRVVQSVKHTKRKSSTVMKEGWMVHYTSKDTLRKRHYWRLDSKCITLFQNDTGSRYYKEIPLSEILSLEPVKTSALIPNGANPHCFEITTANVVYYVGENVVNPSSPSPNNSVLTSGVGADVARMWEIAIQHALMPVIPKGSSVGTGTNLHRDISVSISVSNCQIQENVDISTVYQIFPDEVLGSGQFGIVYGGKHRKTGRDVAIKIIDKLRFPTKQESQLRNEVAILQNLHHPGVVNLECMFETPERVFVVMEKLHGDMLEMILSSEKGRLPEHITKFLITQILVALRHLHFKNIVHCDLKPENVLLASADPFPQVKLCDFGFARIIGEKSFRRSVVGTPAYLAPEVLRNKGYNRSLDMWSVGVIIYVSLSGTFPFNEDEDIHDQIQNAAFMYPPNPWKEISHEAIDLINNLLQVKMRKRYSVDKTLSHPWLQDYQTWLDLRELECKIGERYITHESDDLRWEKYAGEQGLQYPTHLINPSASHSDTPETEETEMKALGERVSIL

[9] = molecular target: T2, Serine/threonine-protein kinase D1 (Homo sapiens); conditions: at 1 µM
[10] = molecular target: T3, Serine/threonine-protein kinase D2 (Homo sapiens) (UniProt Q9BZL6); conditions: at 0.1 µM;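 also: reported percent inhibition values are means, part of the GSK PKIS kinase panel screen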
T3 sequence (whole entry): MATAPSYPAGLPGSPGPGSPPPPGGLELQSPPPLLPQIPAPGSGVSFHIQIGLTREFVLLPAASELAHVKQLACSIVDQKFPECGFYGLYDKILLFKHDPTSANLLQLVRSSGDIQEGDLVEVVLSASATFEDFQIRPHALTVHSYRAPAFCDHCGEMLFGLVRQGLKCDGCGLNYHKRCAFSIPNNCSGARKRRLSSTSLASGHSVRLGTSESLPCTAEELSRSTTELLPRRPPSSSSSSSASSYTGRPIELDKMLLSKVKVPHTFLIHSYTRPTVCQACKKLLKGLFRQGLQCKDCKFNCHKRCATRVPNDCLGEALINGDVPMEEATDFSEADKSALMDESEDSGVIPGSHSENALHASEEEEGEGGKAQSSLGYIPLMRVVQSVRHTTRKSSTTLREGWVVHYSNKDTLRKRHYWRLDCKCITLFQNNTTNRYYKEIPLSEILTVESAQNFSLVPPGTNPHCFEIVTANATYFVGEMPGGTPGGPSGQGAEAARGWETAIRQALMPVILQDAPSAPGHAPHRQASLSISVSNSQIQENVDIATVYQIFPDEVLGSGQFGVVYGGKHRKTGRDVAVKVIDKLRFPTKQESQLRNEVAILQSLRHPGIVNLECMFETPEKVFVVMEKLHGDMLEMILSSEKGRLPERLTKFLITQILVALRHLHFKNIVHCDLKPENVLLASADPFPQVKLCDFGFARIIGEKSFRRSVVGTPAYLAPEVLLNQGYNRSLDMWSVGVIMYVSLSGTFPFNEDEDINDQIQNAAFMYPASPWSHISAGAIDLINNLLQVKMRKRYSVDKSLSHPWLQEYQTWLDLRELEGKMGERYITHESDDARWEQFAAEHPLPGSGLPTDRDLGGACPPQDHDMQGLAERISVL

| SMILES | inhibition [1] | inhibition [2] | inhibition [3] | inhibition [4] | inhibition [5] | inhibition [6] | inhibition [7] | inhibition [8] | inhibition [9] | inhibition [10] |
| --- | --- | --- | --- | --- | --- | --- | --- | --- | --- | --- |
| CN(C)CCOc1ccc(-c2nc(-c3ccncc3)c(-c3ccc4c(c3)CC/C4=N\O)[nH]2)cc1 | 3.66% | 3.25% | 3.37% | 2.07% | 2.93% | 0.36% | 3.35% | 3.26% | 6.18% | 2.55% |
| CCn1cc(-c2ccnc3[nH]ccc23)c(-c2cccc(NC(=O)Nc3ccc(OCc4ccccc4)cc3)c2)n1 | 2.68% | -0.3% | 0.28% | 0.93% | 1.88% | 0.47% | 1.93% | 2.3% | 5.37% | 18.8% |
| CCCN1CCC(c2ccc(Nc3nc(Nc4cc(F)ccc4C(N)=O)c4cc[nH]c4n3)c(OC)c2)CC1 | 29.8% | 0.78% | 1.12% | 2.2% | 8.87% | 1.54% | 6.05% | 21.5% | 73.8% | 18% |
| Fc1cccc(COc2ccc(Nc3ncnc4sc(-c5ccco5)cc34)cc2Cl)c1 | 1.6% | 2.45% | 2.35% | 2% | 2.39% | 1% | 1.15% | 5.24% | 6.44% | 4.13% |
| CCCN(CCS(C)(=O)=O)Cc1ccc(-c2ccc3ncnc(Nc4ccc(OCc5cccc(F)c5)c(Cl)c4)c3c2)o1 | 2.5% | 1.67% | -0.59% | 0.4% | 0.62% | 1.13% | 2.02% | 1.1% | 2.52% | 0.95% |
| COc1ccc2c(-c3ccnc(Nc4cccc(OC(F)(F)F)c4)n3)cnn2n1 | 1.65% | 2.36% | 1.45% | 2.59% | 4.8% | 1.08% | 5.19% | 3.42% | 6.19% | 3.92% |
| COc1cccc(-n2ncc3c(N/N=C/c4ccc(F)cc4)ncnc32)c1 | 2.6% | 1.87% | 1.45% | 2.53% | 4.19% | 2.56% | 0.22% | 3.64% | 4.89% | 3.35% |
| N#Cc1c(NC(=O)CN2CCOCC2)sc2c1CCCC2 | 4.29% | 1.29% | 0.6% | 3.07% | 3.7% | 1.49% | 2.84% | 3.69% | 6.16% | 3.86% |
| c1cc(-c2cnn3nc(N4CCOCC4)ccc23)nc(NC2CC2)n1 | 1.85% | 1.79% | 3.89% | 1.39% | 1.61% | 0.87% | 1.89% | 3.97% | 39.6% | 6.38% |
| CNC(=O)c1cncc(/C=C/c2ccccc2Cl)c1 | 3.18% | 1.77% | 0.56% | 1.22% | 3.14% | 2.46% | 1.4% | 1.19% | -1.46% | -1% |
| COc1ccc(-c2oc3ncnc(N)c3c2-c2ccc(NC(=O)Nc3cc(C(F)(F)F)ccc3F)cc2)cc1 | 6.08% | 3.51% | 0.63% | 3.51% | 5.06% | 1.71% | 4.49% | 2.73% | 3.09% | 3.37% |
| COc1ccc(CNC(=O)c2ccc(-c3cc(-c4nnc(C)o4)ccc3C)cc2)cc1 | 2.05% | 2.77% | 0.76% | 2.86% | 5.52% | 2.73% | 3.61% | 2.89% | -0.42% | 0.8% |
| CN1CCC(n2cnc(-c3ccc(F)cc3)c2-c2ccnc(N)n2)CC1 | 8.99% | 0.59% | 0.68% | 1.72% | 3.61% | 2.83% | 12.3% | 4.67% | 26.3% | 3.25% |
| COc1cc(/C=N/Nc2ncnc3[nH]ncc23)ccc1O | 8.27% | 2.83% | 2.53% | 2.3% | 4.29% | 0.58% | 4.16% | 2.99% | 4.19% | 2.81% |
| COC(=O)Nc1nc2ccc(S(=O)(=O)c3ccc(NC(=O)Nc4cc(C(F)(F)F)ccc4F)cc3)cc2[nH]1 | 1.8% | 0.65% | 1.49% | 0.7% | -0.17% | 0.33% | 0.07% | 2.33% | 5.18% | 2.66% |
| COc1ccc(-c2cc3c(N)ncnc3o2)cc1 | 8.58% | -0.83% | -1.03% | -1.21% | -1.64% | 0.45% | 1.65% | -1% | -1.28% | -0.34% |
| Nc1nc(-c2cccc(Cl)c2)c(-c2ccc3ncccc3n2)s1 | 6.65% | 2.71% | 1.25% | 4.95% | 5.67% | 2.82% | 2.11% | 5.85% | 35% | 7.33% |
